Reference: PubChem BioAssay (NCI)
This is part of a sample that, as a whole, favours compounds with a hit. Of some 79,000 tested, about 15% had one in any assay. Active and inactive are the calls of the source. Cut-off read from the data, not from the text of the source: active = growth inhibition above about 70%; inactive = the rest.

Columns and labels:
[1] = NCI Yeast Anticancer Drug Screen. Data for the rad52 strain (AID 147);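 note: 0% = growth of vehicle-treated control cultures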; conditions: S. cerevisiae rad52 mutant growth inhibition, hits give high values
Summary of the method: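 Compounds are applied to a genetically defined yeast strain lacking normal DNA damage repair, and inhibition of growth is expressed relative to cultures given vehicle only.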

[2] = NCI Yeast Anticancer Drug Screen. Data for the wt1 strain (AID 149);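 note: 0% = growth of vehicle-treated wt1 cultures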; conditions: S. cerevisiae wt1 strain (SPY 50644) growth inhibition, hits give high values
Summary of the method: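 Measured: growth of wt1 yeast under compound versus vehicle treatment, reported as inhibition.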

[3] = NCI Yeast Anticancer Drug Screen. Data for the rad50EPP+ strain (AID 151);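 note: 0% = growth of vehicle-treated control cultures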; conditions: S. cerevisiae rad50 mutant strain, hits give high values
Summary of the method: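 Compounds were applied to the rad50EPP+ yeast strain, which bears a defined DNA repair alteration, and growth inhibition was determined relative to vehicle-treated cultures.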

[4] = NCI Yeast Anticancer Drug Screen. Data for the mgt1 strain (AID 153); conditions: S. cerevisiae mgt1 mutant growth inhibition, hits give high values
Summary of the method: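 Strain: mgt1 yeast, one of a set carrying defined DNA damage repair or cell cycle control alterations. Compound-treated growth compared with vehicle.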

[5] = NCI Yeast Anticancer Drug Screen. Data for the rad50 strain (AID 155);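 note: 0% = growth of vehicle-only cultures of the same strain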; conditions: S. cerevisiae rad50 strain growth inhibition, hits give high values
Summary of the method: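 Growth of the mutant yeast was measured after compound exposure and referenced to vehicle-treated cultures.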

[6] = NCI Yeast Anticancer Drug Screen. Data for the mec2-1 strain (AID 157); conditions: S. cerevisiae mec2-1 strain, hits give high values
Summary of the method: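 Strain: mec2-1 (DNA repair/cell cycle alteration). Compound exposure, then growth measured; inhibition expressed relative to vehicle.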

[7] = NCI Yeast Anticancer Drug Screen. Data for the rad14 strain (AID 159);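 note: 0% = growth of vehicle-treated control cultures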; conditions: S. cerevisiae rad14 strain growth inhibition, hits give high values
Summary of the method: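 Here, inhibition of yeast growth was measured after compound exposure, using a strain with a genetic defect in DNA damage repair and vehicle-treated cultures as the reference.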

[8] = NCI Yeast Anticancer Drug Screen. Data for the CLN2oe strain (AID 163);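 note: 0% = growth of vehicle-only control cultures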; conditions: S. cerevisiae CLN2oe strain, hits give high values
Summary of the method: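 Growth of a genetically modified yeast strain is measured after compound exposure and compared with cultures given vehicle alone.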

[9] = NCI Yeast Anticancer Drug Screen. Data for the cln2 rad14 strain (AID 165);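 note: 0% = growth equal to vehicle treated cultures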; conditions: S. cerevisiae cln2 rad14 strain, hits give high values
Summary of the method: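 Compounds are applied to the cln2 rad14 yeast strain, and growth is then compared with that of vehicle-treated cultures to give inhibition.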

[10] = NCI Yeast Anticancer Drug Screen. Data for the bub3 strain (AID 167); conditions: S. cerevisiae bub3 mutant strain, hits give high values
Summary of the method: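 Whole-cell yeast assay. The mutant strain was incubated with compounds, and growth inhibition was determined by comparison with vehicle-treated cells.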

[11] = NCI Yeast Anticancer Drug Screen. Data for the wt2 strain (AID 169);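 note: 0% = growth of vehicle-treated yeast cultures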; conditions: S. cerevisiae wt2 strain growth inhibition, hits give high values
Summary of the method: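 This strain belongs to a panel of yeast strains with defined genetic alterations in DNA damage repair or cell cycle control. Compounds are applied, and growth inhibition is measured against vehicle-treated cultures.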

[12] = NCI Yeast Anticancer Drug Screen. Data for the mlh1 strain (AID 171);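 note: 0% = growth of vehicle-treated control cultures of the same strain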; conditions: S. cerevisiae mlh1 strain growth inhibition, hits give high values
Summary of the method: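 Growth of the mutant yeast strain after compound exposure, expressed as inhibition relative to vehicle-only controls.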

[13] = NCI Yeast Anticancer Drug Screen. Data for the sgs1 strain (AID 173);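 note: 0% = growth of vehicle-only control cultures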; conditions: S. cerevisiae sgs1 mutant, hits give high values
Summary of the method: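 Growth of a yeast strain bearing a defined genetic alteration is measured after compound treatment. Inhibition is expressed relative to vehicle-only controls.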

[14] = NCI Yeast Anticancer Drug Screen. Data for the rad18 strain (AID 177); conditions: S. cerevisiae rad18 mutant growth inhibition, hits give high values
Summary of the method: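 Growth of the mutant yeast strain after compound exposure, normalised to vehicle-only cultures.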

[15] = at 5.0 µM (retest, dose inferred, filed as 0.5)
[16] = at 50.0 µM (retest, dose inferred, filed as 5.0)

Measured: growth inhibition

N/C(=N\OC(=O)NC(Cl)=C(Cl)Cl)c1cc(C(F)(F)F)cc(C(F)(F)F)c1
active: [1]; at 100.0 µM 98% | [2]; at 100.0 µM 97% | [4]; at 33.0 µM 74% | [4]; at 100.0 µM 97% | [5]; at 50.0 µM 89% | [5]; at 100.0 µM 97% | [6]; at 50.0 µM 89.3% | [6]; at 100.0 µM 95% | [7]; at 100.0 µM 96% | [8]; at 100.0 µM 98% | [9]; [16] 94% | [9]; at 50.0 µM 89% | [10]; [16] 91% | [10]; at 50.0 µM 89.9% | [10]; at 100.0 µM 96% | [11]; at 100.0 µM 96% | [12]; at 100.0 µM 97% | [13]; at 100.0 µM 97% | [14]; at 33.0 µM 72% | [14]; at 100.0 µM 97%
inactive: [1]; at 1.2 µM -14% | [1]; at 3.7 µM -11% | [1]; at 11.0 µM -2% | [1]; at 33.0 µM 64% | [2]; at 1.2 µM 16% | [2]; at 3.7 µM -13% | [2]; at 11.0 µM -19% | [2]; at 33.0 µM 40% | [3]; at 1.2 µM -30% | [3]; at 3.7 µM -48% | [3]; at 11.0 µM -43% | [3]; at 33.0 µM -35% | [3]; at 100.0 µM 17% | [4]; at 1.2 µM -23% | [4]; at 3.7 µM 7% | [4]; at 11.0 µM 6% | [5]; at 1.2 µM -10% | [5]; at 3.7 µM -20% | [5]; [15] 34% | [5]; at 11.0 µM 6% | [5]; at 33.0 µM 59% | [5]; [16] 54% | [6]; at 1.2 µM -33% | [6]; at 3.7 µM -61% | [6]; [15] 36% | [6]; at 11.0 µM -32% | [6]; at 33.0 µM 33% | [6]; [16] 58% | [7]; at 1.2 µM -53% | [7]; at 3.7 µM -36% | [7]; at 11.0 µM -48% | [7]; at 33.0 µM 18% | [8]; at 1.2 µM 25% | [8]; at 3.7 µM 11% | [8]; at 11.0 µM 7% | [8]; at 33.0 µM 66% | [9]; [15] 45% | [10]; at 1.2 µM -23% | [10]; at 3.7 µM -9% | [10]; [15] 34% | [10]; at 11.0 µM -30% | [10]; at 33.0 µM 23% | [11]; at 1.2 µM -43% | [11]; at 3.7 µM -32% | [11]; at 11.0 µM -36% | [11]; at 33.0 µM 38% | [12]; at 1.2 µM -27% | [12]; at 3.7 µM -11% | [12]; at 11.0 µM -14% | [12]; at 33.0 µM 57% | [13]; at 1.2 µM -22% | [13]; at 3.7 µM -16% | [13]; at 11.0 µM -9% | [13]; at 33.0 µM 68% | [14]; at 1.2 µM -20% | [14]; at 3.7 µM -21% | [14]; at 11.0 µM -2%

O=[N+]([O-])c1cccc([N+](=O)[O-])c1S(=O)(=O)c1ccccc1
inactive: [2]; at 1.2 µM 20% | [2]; at 3.7 µM 33% | [2]; at 11.0 µM 67% | [4]; at 1.2 µM 19% | [4]; at 3.7 µM 1% | [4]; at 11.0 µM 68% | [6]; at 1.2 µM 19% | [6]; at 3.7 µM 37% | [6]; [15] 14% | [7]; at 1.2 µM -13% | [7]; at 3.7 µM 0% | [7]; at 11.0 µM 59% | [8]; at 1.2 µM 7% | [8]; at 3.7 µM 4% | [8]; at 11.0 µM 52% | [9]; [15] -8% | [9]; at 50.0 µM 34.8% | [10]; at 1.2 µM 0% | [10]; at 3.7 µM 8% | [10]; [15] 5% | [10]; at 11.0 µM 56% | [12]; at 1.2 µM -1% | [12]; at 3.7 µM 22% | [13]; at 1.2 µM 22% | [13]; at 3.7 µM 42% | [14]; at 1.2 µM 17% | [14]; at 3.7 µM 30%
active: [1]; at 1.2 µM 87% | [1]; at 3.7 µM 93% | [1]; at 11.0 µM 97% | [1]; at 33.0 µM 98% | [1]; at 100.0 µM 97% | [2]; at 33.0 µM 89% | [2]; at 100.0 µM 93% | [3]; at 1.2 µM 76% | [3]; at 3.7 µM 88% | [3]; at 11.0 µM 93% | [3]; at 33.0 µM 94% | [3]; at 100.0 µM 92% | [4]; at 33.0 µM 93% | [4]; at 100.0 µM 94% | [5]; at 1.2 µM 83% | [5]; at 3.7 µM 91% | [5]; [15] 82% | [5]; at 11.0 µM 95% | [5]; at 33.0 µM 97% | [5]; [16] 87% | [5]; at 50.0 µM 82.8% | [5]; at 100.0 µM 96% | [6]; at 11.0 µM 87% | [6]; at 33.0 µM 96% | [6]; [16] 91% | [6]; at 50.0 µM 83.3% | [6]; at 100.0 µM 95% | [7]; at 33.0 µM 92% | [7]; at 100.0 µM 92% | [8]; at 33.0 µM 84% | [8]; at 100.0 µM 85% | [9]; [16] 76% | [10]; at 33.0 µM 92% | [10]; [16] 88% | [10]; at 50.0 µM 77.6% | [10]; at 100.0 µM 81% | [12]; at 11.0 µM 76% | [12]; at 33.0 µM 97% | [12]; at 100.0 µM 95% | [13]; at 11.0 µM 75% | [13]; at 33.0 µM 95% | [13]; at 100.0 µM 94% | [14]; at 11.0 µM 82% | [14]; at 33.0 µM 95% | [14]; at 100.0 µM 95%
